# Compounds with a hit are over-represented: about 12% of the library has one in this group of screens.
# AMA1 RON2 block = AMA1-RON2 (P. falciparum) interaction inhibition; Potency, µM (highest dose often 58.2 µM), inactives show top-dose activity change, negative = inhibition, actives largely listed as inhibitors; AlphaScreen AMA1-biotinylated RON2 peptide binding; AID 720542; actives 0.2% (n = 360,000);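 further: 0% = vehicle wells and -100% = peptide control; nearly all actives have a fitted effect of over 45% in size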
#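 AMA1 (3D7) with his tag at 25 nM final met compounds first, then biotinylated RON2 peptide at 25 nM; detection used donor plus acceptor beads, 10 µg/mL apiece, read by AlphaScreen after 30 min at room temperature.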
# HCV inhibitor = HCV inhibition; Huh7.5.1 HCVcc-Cre infection, luciferase reporter, 44 h; Potency, µM (series often up to 41.8 µM), without a hit: at the highest dose activity change, negative = inhibition, usual class: inhibitors; actives 3.4% (n = 340,000); AID 651820; further: on the % scale 0 is the no-effect control and ±100 the full control effect
#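 Whole-lifecycle infectious HCVcc-Cre system; cells 1,000/well, compound then virus (~0.5 moi) added 4 h after plating, 44 h culture. Luciferase read 15 sec following 15 min substrate incubation, room temp.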
# Pf growth 48h = inhibits P. falciparum growth in the first generation, 48 h; P. falciparum luciferase growth in erythrocytes, 48 h; Potency, µM (highest dose often 28.7 µM), without a hit: at the top dose activity change, negative = inhibition, hits mostly inhibitors; actives 5.9% (n = 310,000); AID 504832; further: on the % scale 0 is the no-effect control and ±100 the full control effect
#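 In quantitative HTS format, infected erythrocytes bearing luciferase-reporter parasites were treated for a single generation at 37 C. Luminescence after adding detection reagent served as the growth measure.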
# Pf growth 96h = P. falciparum growth inhibition at 96 hours; actives 6.9% (n = 320,000); P. falciparum luciferase reporter growth, 96 h; Potency, µM (series often up to 28.7 µM), without a hit: top-dose activity change, negative = inhibition, hits mostly inhibitors; further: on the % scale 0 is the no-effect control and ±100 the full control effect
#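 P. falciparum expressing integrated firefly luciferase grown in erythrocytes (2% hematocrit, 0.05% parasitemia final) with compounds for 96 hours at 37 C, 5% CO2. Growth inhibition read as loss of luminescence after adding luciferase detection reagent.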
# NS1 inh = influenza NS1 inhibition. actives 0.4% (n = 270,000). Potency, µM (doses to about 46.1 µM), for the others: at the highest dose activity, positive = more growth; calls by dose curve; further: actives are rising curves; nearly all actives have a fitted effect of over 50% in size
#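 Compounds were scored for reversing the slow growth caused by influenza A NS1 in S. cerevisiae, measured by optical density at 600 nm. Assay medium contained 2% galactose at pH 6.0; NS1-free yeast of the same strain were the positive control.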
# SARS PLP yeast = inhibitors of SARS-CoV papain-like protease in yeast | S. cerevisiae expressing SARS-CoV PLpro, growth rescue | Potency, µM (series often up to 32.9 µM), inactives show top-dose activity, positive = growth rescue, actives largely listed as activators | actives 0.19% (n = 330,000) | AID 485353; calls by dose curve; further: 0% is about no effect; nearly all actives have a fitted effect of over 55% in size
# Active calls of the source: *; u = inconclusive; x = no result shown; [ ] = another dose, or the depositor's remark. Unless noted, the call rests on the fitted dose curve; in most records, active means well fitted curve in the direction sought with a large enough effect; inconclusive means small, poorly fitted or top-dose-only effect, or another doubt; inactive means no such curve, though single readings can be large; an effect the other way counts as inactive or inconclusive. Potency means the concentration at half of the fitted maximal effect.
SMILES,AMA1 RON2 block,HCV inhibitor,Pf growth 48h,Pf growth 96h,NS1 inh,SARS PLP yeast
CCn1c(SCC(=O)c2[nH]c(C)c(C(C)=O)c2C)nnc1-c1ccccc1,-3%,5.6µM*,-14%,u,1%,-2%
S=C(Sc1ccc(Cl)cc1)Sc1ccc(Cl)cc1,x,x,6.6µM*,u,9%,-15%
Cc1nc(-c2ccc(C(=O)Nc3ccc(F)cc3)cc2)cs1,-8%,u,31%,1%,3%,0%
CCN1C(=O)N[C@@H](c2ccccc2)[C@@H](C(=O)OC)[C@H]1C,1%,27%,x,x,x,x
COc1cc(/C=C(\C#N)C(=O)NCc2ccccc2)ccc1OCc1ccc(C(=O)O)cc1,-8%,-4%,13µM*,u,6%,1%
Cc1ccc(NC(=O)c2ccc(S(=O)(=O)N3CCC(C)CC3)cc2)cc1,-3%,-12%,10µM*,x,1%,-2%
C[C@H]1CN([C@@H](C)CO)C(=O)c2cccc(NS(=O)(=O)c3cn(C)cn3)c2O[C@H]1CN(C)S(C)(=O)=O,0%,19%,x,x,x,-8%
C=CCNC(=O)Nc1ccc(OCC)cc1,-1%,15%,25%,x,-5%,1%
CCc1ccc2[nH]cc(S(=O)(=O)c3ccc(C)c(C)c3)c(=O)c2c1,-10%,-25%,0%,203%,1%,1%
Cc1cccc(OC(=O)c2cccnc2)c1,-2%,14%,-21%,u,-15%,-6%
Cc1cccc(Nc2nnc(SCC(=O)NCc3cccs3)s2)c1C,-8%,-2%,-25%,6.6µM*,-16%,5%
Cc1ccc(C[C@H](C(=O)O)N2C(=O)c3ccc(C(=O)O)cc3C2=O)cc1,x,x,9%,11%,x,4%
C/C(=N\NC(=O)c1c(C)nc2ccccn12)c1ccccc1F,13%,-14%,-3%,2%,3%,7%
O=C(CCN1C(=O)[C@@H]2Cc3ccccc3CN2C1=O)N[C@@H](C(=O)O)c1ccccc1,0%,-1%,11%,39%,7%,1%
COC(=O)c1ccc(S(=O)(=O)NC(C)(C)C)n1C,-8%,6%,37%,45%,3%,0%
Cc1ccc(CNC(=O)c2cc3c(=O)n4cccc(C)c4nc3n(CC3CCCO3)c2=N)cc1 (centres undefined),x,x,u,8.3µM*,17%,9%
Cc1cc(NC(=O)CSc2nc3ccccc3c(=O)n2CCCC(=O)NCc2ccccc2)n[nH]1,58%,-6%,u,33%,-1%,4%
CCOc1ccc2nc(SCC(=O)N(CCOC)c3c(N)n(Cc4ccccc4)c(=O)[nH]c3=O)[nH]c2c1,-18%,u,u,-22%,x,x
Cc1cccc2cc(/C=N/NC(=O)[C@H]3C[C@@H]3c3ccccc3)c(Cl)nc12,4%,-8%,0%,7%,u,0%
O=C(c1ccc(-c2ccc([N+](=O)[O-])cc2)o1)N1CCCCCCC1,0%,u,9%,42%,x,3%
O=C(CSc1nc2ccccc2c(=O)n1Cc1ccco1)c1ccccc1,4%,u,-19%,0%,-4%,-5%
C#CCOCCOCCOCCNc1nc(N2CCOCC2)nc(N2CCN(C(=O)CCCCCCCCCCNC(=O)Cn3cc(CCCCCN)nn3)CC2)n1,27%,19%,3.7µM*,u,x,-13%
CC(C)c1ccc(CN2CCC(Oc3ccc(C(=O)N4CCCC4)cc3)CC2)cc1,-12%,u,6.6µM*,-31%,1%,-4%
CC(C)CSc1nnc2c3ccccc3n(C)c2n1,6%,-1%,122%,6.6µM*,-120%,-6%
Cn1nc(C(=O)Nc2ccccc2N2CCCC2)c2ccccc2c1=O,-16%,11µM*,u,84%,-25%,-1%
SMILES,AMA1 RON2 block,HCV inhibitor,Pf growth 48h,Pf growth 96h,NS1 inh,SARS PLP yeast
CCS(=O)(=O)N1CCCC(C(=O)c2ccc(OC)cc2C)C1 (centres undefined),15%,u,11%,30%,1%,-1%
CC(C1CCN(Cc2cn(C)nc2-c2cccc(Cl)c2)CC1)N1CCOCC1 (centres undefined),9%,-17%,u,-14%,2%,0%
N=c1c(C(=O)NCCc2ccccc2)cc2c(=O)n3ccccc3nc2n1CC1CCCO1 (centres undefined),6%,u,2.1µM*,u,-5%,2%
O=[N+]([O-])c1ccccc1-c1nc(-c2ccc(Br)o2)no1,25µM*,u,122%,u,-4%,u
COc1ccc(O)c(CN2CC3CCC(CC3)C2)c1,-11%,-12%,x,x,x,x
COc1ccc(Cl)cc1NC(=S)NCc1ccc(S(N)(=O)=O)cc1,0%[2.32 µM],u,19%,12µM*,-1%,0%
CCCC(C(=O)Nc1ccc(S(=O)(=O)Nc2nccs2)cc1)c1ccccc1 (centres undefined),-20%,2%,0%,0%,x,-3%
CCn1cc(C(=O)O)c(=O)c2ccc(C)nc21,4%,0%[8.37 µM],5%,5%,-26%,0%
Cc1ccc(S(=O)(=O)Nc2cccnc2Oc2ccc(Cl)cc2)cc1,-2%,-7%,u,u,-7%,-4%
Cc1ccc(S(=O)(=O)Cc2ccc(C(=O)N3CCC(C(N)=O)CC3)o2)cc1,18%,12%,48%,10µM*,8%,1%
Cc1cc(C)n2nc(C(=O)OCC(=O)N3CC(C)CC(C)C3)nc2n1 (centres undefined),31%,-9%,31%,30%,x,0%
O=C(COc1cccc(C(F)(F)F)c1)Nc1ccccc1N1CCCCC1,13%,-13%,10µM*,u,x,-9%
COc1ccc(CNC(=O)c2oc3ccc(S(=O)(=O)N4CCOCC4)cc3c2C)cc1,4%,-29%,12µM*,u,9%,-1%
CSc1cccc(NC(=O)Nc2ccccc2C(N)=O)c1,6%,-21%,u,u,-4%,3%
CC1=NN(c2nc(N)nc(/C(C#N)=C/c3ccc([N+](=O)[O-])o3)n2)C(C)(C)C1,9%,8.9µM*,x,x,x,x
O=C1CC(N2CCOCC2)C(=O)N1Cc1ccc(N2CCCC2=O)cc1 (centres undefined),13%,6%,x,173%,-7%,0%
COc1cccc(CC(=O)N2CCCC(CO)(Cc3ccc(F)cc3F)C2)c1 (centres undefined),-3%,5%,-9%,8.3µM*,2%,1%
COc1cc(/C=N/Nc2nc3ccccc3[nH]2)cc(OC)c1O,24%[11.6 µM],-8%,1.7µM*,0.93µM*,12%,-37%
O=C(CCl)NC(=O)NC12CC3CC(CC(C3)C1)C2,7%,1%,0%,u,-67%,-16%
Cc1ccc(-n2nc3c(N4CCC(C(=O)N5CCC(C(N)=O)CC5)CC4)nnc(C)c3c2C)cc1,-5%,-8%,u,2%,18%,15%
CC[n+]1c(/C=C2/C=C(C)CC(C)C2)sc2ccccc21 (centres undefined),-15%,3.5µM*,u,u,x,1%
Cc1ccc(NC(=O)C2COc3ccccc3O2)cc1 (centres undefined),-4%,1%,79%,u,-24%,-4%
